In the library only some 19% were active in any assay of this set; here they are far more common.
HT1080NT lethal = qHTS for induction of synthetic lethality in tumor cells producing 2HG: qHTS for the HT-1080-NT fibrosarcoma cell line; Potency, µM (doses to about 46.1 µM), for inactives: at the top dose activity, negative = less viability, most hits filed as cytotoxic; HT-1080-NT fibrosarcoma viability, CellTiter-Glo ATP luminescence, 48 h; actives 1.6% (n = 360,000);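 also: NT is the 2HG producing partner of a matched IDH1 knockdown line; potency is read from the fitted curve at half-maximal effect; 0% = DMSO-treated cells and -100% = media-only wells without cells; nearly all actives have a fitted effect of over 55% in size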
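HT-1080-NT; 750 cells/well; 5% FBS RPMI; 48 h compound, 37 degrees C; CellTiter-Glo luminescence; curve fitting and curve-class assignment.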
IL-1B inflam inh = qHTS for Inhibitors of Inflammasome Signaling: IL-1-beta AlphaLISA Primary Screen; THP-1 LPS/ATP IL-1B secretion, AlphaLISA, 16 h; hits give low values; activity change, % at 57.5 µM; actives 4.7% (n = 360,000); AID 743279, 2014; in the data active = activity change below about -50%; inconclusive = mostly about -30% to -49%
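Secreted IL-1B measured by AlphaLISA bead assay after 16 h compound exposure of THP-1 cells; compounds (final up to 57.5 uM) added 1 h before LPS (250 ng/mL) and ATP (1.25 mM) stimulation; lower signal means less secretion.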
HT1080 IDH1KD tx = qHTS for induction of synthetic lethality in tumor cells producing 2HG: qHTS for the HT-1080-IDH1KD cell line | Potency, µM (highest dose often 46.1 µM), without a hit: at the highest dose activity, negative = toxicity, usual class: cytotoxic | actives 2% (n = 360,000) | AID 686971, 2013 | HT-1080 IDH1 knockdown viability, ATP luminescence, 48 h;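 also: potency is read from the fitted curve at half-maximal effect; 0% = DMSO wells and -100% = cell-free medium wells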
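Luminescent ATP read-out (CellTiter-Glo, 10 min at room temperature) after 48 h compound exposure at 37 °C gave viability of IDH1-knockdown HT-1080 cells. Activity was normalised to DMSO and cell-free wells, then fitted as concentration-response curves.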
TDP1 cell noCPT = qHTS for Inhibitors of human tyrosyl-DNA phosphodiesterase 1 (TDP1): qHTS in cells in absence of CPT. DT40 Tdp1-/- hTDP1 cells, no CPT, ATP luminescence, 48 h. Potency, µM (titrated, usually from 46.2 µM), without a hit: at the top dose activity change, negative = growth inhibition, most hits filed as inhibitors. AID 686978, 2013. actives 15% (n = 420,000); also: potency is read from the fitted curve at half-maximal effect; nearly all actives have a fitted effect of over 55% in size
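Compound effects on proliferation are scored in DT40 Tdp1-/-;hTDP1 cells in the absence of CPT. ATP levels (CellTiter-Glo luminescence) are recorded after a ≥48 hr, 37 °C incubation.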
uPA generation = qHTS for Inhibitors of Cell Surface uPA Generation | Potency, µM (titrated, usually from 38.3 µM), for inactives: top-dose activity change, negative = inhibition, usual class: inhibitors | AID 540303, 2011 | actives 0.31% (n = 330,000) | cell surface uPA generation assay, qHTS; active = well fitted inhibition curve with a large enough effect; inconclusive = small, poorly fitted or top-dose-only effect; inactive = no such curve, though single readings can be large or run the other way; tested in mouse RAW 264.7 cells; also: potency is read from the fitted curve at half-maximal effect; nearly all actives have a fitted effect of over 55% in size
TDP1 cell CPT = qHTS for Inhibitors of human tyrosyl-DNA phosphodiesterase 1 (TDP1): qHTS in cells in presence of CPT; chicken DT40 Tdp1-/-;hTDP1 cells + 20 nM CPT, ATP luminescence, 48 h; Potency, µM (doses to about 46.2 µM), inactives show at the highest dose activity change, negative = growth inhibition, actives largely listed as inhibitors; actives 12% (n = 420,000); also: potency is read from the fitted curve at half-maximal effect; nearly all actives have a fitted effect of over 55% in size
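Chicken DT40 Tdp1-/- cells stably complemented with human TDP1 were seeded at 400 cells/well in medium containing 20 nM camptothecin, exposed to pin-transferred compounds, and grown at 37 °C for at least 48 hr. Viability was read as ATP luminescence.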
Numbers without * were called inactive; ? = inconclusive; · = not tested or not shown. Unless noted, calls follow the shape of the dose curve; as a rule, active = well fitted curve in the direction sought with a large enough effect; inconclusive = small, poorly fitted or top-dose-only effect, or another doubt; inactive = no such curve, though single readings can be large; an effect the other way counts as inactive or inconclusive. Unless noted, % is scaled to controls: 0 for no effect and ±100 for the full control effect.

SMILES	HT1080NT lethal	IL-1B inflam inh	HT1080 IDH1KD tx	TDP1 cell noCPT	uPA generation	TDP1 cell CPT
CC(=O)c1sc(NC(=O)C2CCN(C(=O)c3ccccc3C)CC2)nc1-c1ccccc1	-13.8%	-1.7	-9.3%	?	16.1%	18.4µM*
O=C(O)c1ccc(NC(C(=O)c2ccccc2)c2ccccc2)cc1 (stereo not drawn)	-5.3%	2.5	-1.5%	-8.9%	-2.7%	-2.5%
C=CC(C)(C)c1[nH]cnc1/C=C1\NC(=O)C(C(C)C)NC1=O (stereo not drawn)	?	29.7	-29.5%	16.4µM*	?	11.6µM*
NC(=O)C1CCN(c2csc3ccc(F)cc3c2=O)CC1	·	·	·	-11.4%	·	-8.7%
Cc1nc2ccc(NC(=O)c3cc([N+](=O)[O-])cc([N+](=O)[O-])c3Cl)cc2s1	7.0%	?	-17.1%	6.51µM*	-2.3%	5.17µM*
C[C@@H]1CN([C@H](C)CO)C(=O)CCCn2nncc2CO[C@H]1CN(C)S(=O)(=O)c1cccc(C#N)c1	0.9%	20.2	5.9%	-17.1%	·	-5.6%
CCOC1=C2CN(S(=O)(=O)c3ccc(C)cc3)[C@H](c3ccccc3)C[C@@H]2N(S(=O)(=O)c2ccc(C)cc2)[C@H](c2cccc(C)c2)C1	12.0%	44.1	10.5%	-21.7%	·	-6.2%
COc1ccc(N2CCN(c3ccc4nnc(CCC(=O)Nc5ccc(C)cc5)n4n3)CC2)cc1	-1.9%	41.2	0.0%	23.1µM*	-1.1%	?
NCCCC[C@H]1CNC(=S)N1CCc1cccc(F)c1	-19.4%	23.7	-5.4%	-22.6%	-6.4%	?
CCOc1ccc(C(=O)OCc2cc(=O)n3nc(C4CCCCC4)sc3n2)cc1	·	·	·	16.4µM*	·	?
Cc1cc(C(=O)CN2C(=O)NC3(CCCCC3)C2=O)c(C)n1Cc1ccc2c(c1)OCO2	1.1%	39.1	-7.5%	23.1µM*	8.1%	8.2µM*
CC(C)C1C(=O)N(Cc2cn(Cc3ccco3)nn2)CCS(=O)(=O)N1Cc1ccc(-c2ccc(Cl)cc2)cc1 (stereo not drawn)	?	-12.8	?	6.51µM*	·	9.2µM*
Cc1ccc(S(=O)(=O)c2nc(-c3ccccc3Cl)oc2N(C)C)cc1	?	33.9	?	10.3µM*	1.1%	7.31µM*
Cc1cccc2cc(CN(Cc3ccco3)C(=O)NC3CCCCC3)c(=O)[nH]c12	-4.5%	?	-1.8%	-29.2%	-1.1%	?
CC1CCCCC12NC(=O)N(CC(=O)OCC(=O)N(C)C1CCCCC1)C2=O (stereo not drawn)	0.5%	4.1	-2.6%	3.1%	-10.7%	-0.9%
C/C(=N\NS(=O)(=O)c1cccc([N+](=O)[O-])c1)c1cccnc1	0.2%	13.4	4.5%	-9.2%	-18.0%	-3.0%
CSc1nc(N)nc(SCCS(=O)(=O)c2ccc(Cl)cc2)c1C#N	?	?	11.2µM*	25.9µM*	?	20.6µM*
Cc1ccc(NC(=S)NC(NC(=O)c2ccco2)C(Cl)(Cl)Cl)cc1 (stereo not drawn)	?	-3.0	?	?	-4.3%	16.4µM*
Cc1ccc2nc(C3CCCN(C(=S)Nc4cccc(C)c4C)C3)[nH]c2c1 (stereo not drawn)	?	-6.2	?	18.4µM*	?	?
O=C(Nc1ccccc1)OC1CCCCc2cccnc21 (stereo not drawn)	2.4%	-11.5	-6.0%	?	4.3%	5.9%
Cc1cccc(NC(=O)CN2CCN(C(=O)CN3C(=O)NC4(CC(C)CC(C)(C)C4)C3=O)CC2)c1C (stereo not drawn)	2.0%	0.0	-7.3%	4.11µM*	-5.9%	20.6µM*
CCOC(=O)C1CCCN(C(=O)c2sc3nc(-c4ccc(F)cc4)cn3c2C)C1 (stereo not drawn)	-8.2%	0.0	-9.3%	25.9µM*	-1.9%	?
COc1ccc(C2CC(c3ccccc3Br)=NN2c2ccc(S(N)(=O)=O)cc2)cc1 (stereo not drawn)	?	-24.0	?	-15.6%	-26.9%	-15.9%
COc1nccnc1NS(=O)(=O)c1ccc(N=Cc2c(C)[nH]n(-c3ccc(C)c(C)c3)c2=O)cc1	10µM*	11.8	7.94µM*	9.2µM*	?	8.2µM*
Cc1ccc2c(CN3CCN(S(=O)(=O)c4ccccc4C(F)(F)F)CC3)cc(=O)oc2c1C	-10.5%	3.1	-5.7%	23.1µM*	6.0%	?
SMILES	HT1080NT lethal	IL-1B inflam inh	HT1080 IDH1KD tx	TDP1 cell noCPT	uPA generation	TDP1 cell CPT
CCc1ccc(C(O)c2ncc(-c3ccc(C)cc3)[nH]2)cc1 (stereo not drawn)	-13.7%	-22.9	-18.7%	?	·	?
Cc1ccc2cccc(Oc3cnccn3)c2n1	5.8%	4.1	16.6%	5.7%	-0.7%	4.2%
Cc1ccc(NC(=O)CSC2=Nc3ccccc3C3=NC(Cc4ccccc4)C(=O)N23)cc1C (stereo not drawn)	·	·	·	13µM*	·	9.2µM*
CCOC(=O)C1(C)CCCCCN1C(=O)c1ccc(SC(F)(F)F)cc1 (stereo not drawn)	17.7%	11.8	18.3%	?	·	?
Cc1cc(C)n(-c2nc3cc(Cl)c(Cl)cc3nc2Nc2c(C)cccc2C)n1	·	·	·	1.0%	·	9.0%
N#C/C(=C\c1cc(Cl)cc(Cl)c1O)C(=O)NC1CCCCC1	-3.4%	-1.7	-7.7%	?	·	20.6µM*
O=C(NC(=S)N1CCN(C/C=C/c2ccccc2)CC1)c1ccc(Cl)nc1	-12.5%	37.1	-10.3%	14.6µM*	-10.6%	23.1µM*
CC(=O)N1CCc2c(sc3c2c(=O)n(-c2ccccc2C)c(=O)n3CC(=O)Nc2ccccc2)C1	·	·	·	18.7%	·	27.3%
N#C/C(=C\C=C\c1ccccc1[N+](=O)[O-])C(=O)NC1CCCCC1	4.4%	-104.0*	5.2%	9.2µM*	-7.4%	9.2µM*
C[C@H](CO)N1C[C@H](C)[C@@H](CN(C)Cc2cccnc2)Oc2ncc(-c3cccc(C#N)c3)cc2C1=O	2.1%	-1.2	4.8%	-17.3%	·	?
O=C(Nc1ccc2oc(-c3cccc4c(Br)cccc34)nc2c1)c1ccc(F)cc1	·	·	·	10.3µM*	·	?
O=C(CC(=O)N/N=C/c1ccc(Cl)cc1Cl)NCc1ccccc1	0.4%	3.6	0.0%	-6.1%	-2.9%	-7.9%
c1ccc(-c2ccccc2OCCCCN2CCCCCC2)cc1	-2.3%	-22.3	-8.0%	?	?	18.4µM*
CCN1C(=O)[C@H]2[C@@H](c3ccc(-c4ccc(Cl)c(Cl)c4)c(OC)c3)N[C@@](C)(C(=O)OC)[C@H]2C1=O	-5.5%	-16.6	2.5%	6.51µM*	8.8%	4.61µM*

Screens as filed in PubChem BioAssay.
